Laboratory results reported in PubChem BioAssay AID588590 (National Center for Advancing Translational Sciences (NCATS), 2011).
About 4,000 (1%) of roughly 390,000 compounds were called active. Inconclusive results (about 7%) are left out. Calls come from the whole dose curve; as a rule, active = well fitted inhibition curve with a large enough effect; inconclusive = small, poorly fitted or top-dose-only effect, or another doubt; inactive = no such curve, though single readings can be large or run the other way. For the sample, actives were picked, then their nearest neighbours and some compounds at random.
Potency is the fitted concentration of half-maximal effect.

What follows are molecules tested against DNA polymerase iota (Homo sapiens) (UniProt Q9UNA4) (assay: qHTS for Inhibitors of Polymerase Iota). Conditions: Pol iota fluorescent replication assay, 10 min; series mostly up to 115 µM; activity, negative = inhibition: at the top concentration.
Chain of DNA polymerase iota (Homo sapiens) (Q9UNA4 whole entry, looked up): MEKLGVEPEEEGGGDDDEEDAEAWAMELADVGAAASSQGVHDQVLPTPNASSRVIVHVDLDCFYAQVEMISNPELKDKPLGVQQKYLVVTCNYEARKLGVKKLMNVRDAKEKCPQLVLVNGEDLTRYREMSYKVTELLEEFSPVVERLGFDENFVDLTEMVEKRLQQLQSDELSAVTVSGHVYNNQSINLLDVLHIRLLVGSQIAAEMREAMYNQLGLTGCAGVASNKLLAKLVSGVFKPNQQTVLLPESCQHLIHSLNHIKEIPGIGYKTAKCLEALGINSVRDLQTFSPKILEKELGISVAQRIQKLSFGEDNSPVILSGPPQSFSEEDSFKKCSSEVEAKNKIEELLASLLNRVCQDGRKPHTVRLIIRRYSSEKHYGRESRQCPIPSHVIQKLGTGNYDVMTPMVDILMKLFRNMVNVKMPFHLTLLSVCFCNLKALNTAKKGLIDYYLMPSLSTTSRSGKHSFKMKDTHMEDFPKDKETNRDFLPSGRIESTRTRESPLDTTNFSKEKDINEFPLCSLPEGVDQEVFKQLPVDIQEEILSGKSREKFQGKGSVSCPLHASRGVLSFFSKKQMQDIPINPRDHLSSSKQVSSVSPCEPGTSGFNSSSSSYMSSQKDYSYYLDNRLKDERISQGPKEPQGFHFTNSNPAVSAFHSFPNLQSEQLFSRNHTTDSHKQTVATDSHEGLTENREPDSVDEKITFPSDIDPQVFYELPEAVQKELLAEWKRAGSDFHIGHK
Text: DNA polymerases, such as Pol iota, are specifically involved in DNA repair. Pol iota specifically plays an important role in translesion synthesis, where the normal high-fidelity DNA polymerases cannot proceed and DNA synthesis stalls. […] Thus, while pol eta's (and most likely iota's) normal function is to protect humans against the deleterious consequences of DNA damage, under certain conditions they can have deleterious effects on human health. As a consequence, we propose to utilize a high throughput replication assay to identify small molecule inhibitors of pol iota.
In a collaboration between the National Institute of Child Health & Human Development (NICHD) and NIH Chemical Genomics Center, a high-throughput, fluorescent screen was developed to screen the NIH Molecular Libraries Small Molecule Repository (MLSMR). This screen is used to identify inhibitors of pol iota.
NIH Chemical Genomics Center [NCGC]
NIH Molecular Libraries Probe Centers Network [MLPCN]
Assay Submitter (PI): Roger Woodgate, NICHD)
Three microliters of reagents (buffer in column 3 and 4 as negative control and 10 nM Pol iota in columns 1, 2, and 5-48) will be dispensed into 1,536-well black solid-bottomed plate. Compounds (23 nL) will be transferred via Kalypsys pin tool equipped with 1536-pin array. The plates will then be incubated for 15 min at room temperature, and 1 µL substrate (50 nM final concentration) will be added to start the reaction and kinetically read twice at 0 min and 10 min on the Viewlux reader.
`CC(C)(C)n1c(=O)[nH]c2c(c1=O)CCC2` was tested, and the “activity, negative = inhibition” value was 4.41% (inactive).
With `O=C(c1cc2c(s1)CCC2)N1CCN(c2ccccc2)CC1` the Potency was 25.1 µM (active).
`CCOc1ccc(S(=O)(=O)Nc2ccc3oc4c(c3c2)CC(C)CC4)cc1` (stereo not given) was tested, and the “activity, negative = inhibition” value was 8.03% (inactive).
In the case of `C=CCn1c(SCC(=O)NCCCO)nc2sc3c(c2c1=O)CCC3`, the “activity, negative = inhibition” value is reported as 45.2% (inactive).
In the case of `Cc1cccc(C(C)C)c1NC(=O)C(NS(=O)(=O)c1cccc2nsnc12)c1ccccc1` (stereo not given), the “activity, negative = inhibition” value is reported as 14.3% (inactive).
`Cc1cccc(OCC(=O)NCCNC(=O)c2cccnc2)c1` was tested, and the “activity, negative = inhibition” value was -19.7% (inactive).
`Fc1ccc(-c2ccc(-c3nn4c(-c5ccco5)nnc4s3)o2)cc1` was tested, and the “activity, negative = inhibition” value was -5.94% (inactive).
In the case of `CN(C)S(=O)(=O)c1cccc(-c2nn(-c3ccccc3)cc2/C=C2\SC(=S)N(CC(=O)O)C2=O)c1`, the Potency is reported as 31.6 µM (active).
In the case of `c1ccc(-n2nnnc2N2CCOCC2)cc1`, the “activity, negative = inhibition” value is reported as 9.14% (inactive).
In the case of `Cc1cccc(-n2ccnc2SCC(=O)Nc2cccc3ccccc23)c1C`, the “activity, negative = inhibition” value is reported as 3.77% (inactive).
In the case of `CCOc1ccc(Nc2c(S(=O)(=O)c3ccccc3)cnc3ccccc23)cc1`, the “activity, negative = inhibition” value is reported as -5.3% (inactive).
`O=C(COC(=O)c1cnc(Cl)c(Cl)c1)NCc1ccco1` was tested, and the Potency was 17.8 µM (active).
`CCOc1ccccc1NC(=O)Cn1c2ncccc2c(=O)n1-c1ccc(C)c(C)c1` was tested, and the “activity, negative = inhibition” value was 8.51% (inactive).
With `Cc1ccc(/C=C/C(=O)Nc2ccc([N+](=O)[O-])c(NC(=O)/C=C/c3ccc(C)o3)c2)o1` the Potency was 25.1 µM (active).
For `CC(=O)N1CCCc2cc(S(=O)(=O)N3CCC(C(=O)NC4CCCCC4)CC3)ccc21`, the “activity, negative = inhibition” value was 11.2% (inactive).
`Cc1ccc(S(=O)(=O)c2cn(Cc3ccccc3)c3cc(N4CCCC4)c(F)cc3c2=O)c(C)c1` was tested, and the “activity, negative = inhibition” value was -15.4% (inactive).
`Cc1cc(-c2n[nH]c(=S)n2/N=C/c2ccco2)n[nH]1` was tested, and the Potency was 44.7 µM (active).
For `COc1ccc(NC(=O)CN2C(=O)C(c3ccccc3)=NC23CCCCCC3)cc1OC`, the “activity, negative = inhibition” value was -12.5% (inactive).
For `CCOc1ccc(CNC(=O)C2CCN(c3nnc(-n4cccc4CNc4ccc(C)cc4)s3)CC2)cc1OC`, the “activity, negative = inhibition” value was -0.133% (inactive).
For `Cc1ccc2nc(COc3ccccc3NC(=O)Nc3ccc(F)c(Cl)c3)cc(=O)n2c1`, the “activity, negative = inhibition” value was 35.4% (inactive).
`Cc1cc(C)c(-c2csc(NC(=O)CCCc3nc4ccccc4c(=O)[nH]3)n2)c(C)c1` was tested, and the “activity, negative = inhibition” value was -0.398% (inactive).
For `Cn1c(=O)oc2cc(S(=O)(=O)CCC(=O)NCCc3ccc(Cl)cc3)ccc21`, the “activity, negative = inhibition” value was 21.8% (inactive).
With `COc1ccc2c(c1)c(=Cc1ccc(N(C)C)cc1)c1cc(-c3ccccc3)[n+](C)n12` the Potency was 39.8 µM (active).
`CC(C)(C)c1ccc(C(=O)NCc2nnc(SCC(=O)N3CCCc4ccccc43)n2-c2ccccc2)cc1` was tested, and the “activity, negative = inhibition” value was 16.9% (inactive).
In the case of `CCN(CC)/[N+]([O-])=N/OCOC(=O)Cc1c(C)n(C(=O)c2ccc(Cl)cc2)c2ccc(OC)cc12`, the “activity, negative = inhibition” value is reported as 7.56% (inactive).
In the case of `CC(=O)c1ccc[n+](C(C)CCC(C)[n+]2cccc(C(C)=O)c2)c1` (stereo not given), the “activity, negative = inhibition” value is reported as 64% (inactive).
For `COc1ccccc1Nc1cc(C(=O)NCCCN(C)C2CCCCC2)c2ccccc2n1`, the “activity, negative = inhibition” value was 9.81% (inactive).
With `O=C(NCCc1ccco1)c1ccc(OCc2cn3ccccc3n2)cc1` the Potency was 44.7 µM (active).
With `O=C(COc1ccc(/C=N/NC(=O)c2ccc(O)cc2)cc1)Nc1ccc([N+](=O)[O-])cc1` the Potency was 3.98 µM (active).
With `CCc1ccccc1NC(=O)N1CCC2(CC1)Oc1ccccc1C(=O)N2Cc1ccccc1F` the “activity, negative = inhibition” value was -3.54% (inactive).
With `COc1ccc(-c2oc3ncnc(NCCCO)c3c2-c2ccc(OC)cc2)cc1` the “activity, negative = inhibition” value was 97.6% (inactive).
`CCN(CC)CCNC(=O)Cn1ncc2c3ccccc3n(Cc3ccccc3C)c2c1=O` was tested, and the “activity, negative = inhibition” value was 20.6% (inactive).
For `COc1cccc(CNC(=O)c2nnn(CC(=O)Nc3cc(Cl)ccc3C)c2N)c1`, the Potency was 50.1 µM (active).
In the case of `COc1cc(O)c2c(=O)c3c(O)c(O)ccc3oc2c1OC`, the “activity, negative = inhibition” value is reported as -4.12% (inactive).
For `COc1ccc(CNC(=O)Cn2nnc(-c3ccc(S(C)(=O)=O)cc3)n2)cc1`, the “activity, negative = inhibition” value was -14.7% (inactive).
In the case of `O=C(CC1N=C2c3ccccc3N=C(SCc3cccc(Cl)c3)N2C1=O)NCc1ccc2c(c1)OCO2` (stereo not given), the “activity, negative = inhibition” value is reported as -13.6% (inactive).
`CS(=O)(=O)N(CC(=O)NCc1ccco1)c1ccc2c(c1)OCO2` was tested, and the Potency was 70.8 µM (active).
`COc1cc2nc(N3CCCN(C)CC3)nc(NC3CC3)c2cc1OC` was tested, and the “activity, negative = inhibition” value was 28.6% (inactive).
With `CCOC(=O)c1ccc(NC(=O)c2csc3c2CCCCC3)cc1` the “activity, negative = inhibition” value was 45.5% (inactive).
`CCOc1ccc(-c2cc3nc(C4CCN(C(=O)OC(C)(C)C)CC4)c(C(=O)Nc4cccc(CC)c4)cn3n2)cc1` was tested, and the “activity, negative = inhibition” value was 31% (inactive).
`COc1ccc(CCNC(=O)c2ccc3c(c2)sc2nc(-c4ccc(C)cc4)cn23)cc1OC` was tested, and the “activity, negative = inhibition” value was 6.49% (inactive).
In the case of `COc1ccccc1N1CCN(C(=O)C2Cc3ccccc3CN2C(=O)c2ccco2)CC1` (stereo not given), the “activity, negative = inhibition” value is reported as -9.63% (inactive).
In the case of `O=[N+]([O-])c1ccc(C=Nc2ccc(Cl)cc2Cl)s1`, the Potency is reported as 39.8 µM (active).
For `CCCCCn1c(CCNC(=O)c2ccc(F)cc2)nc2ccccc21`, the “activity, negative = inhibition” value was 17.1% (inactive).
In the case of `O=C(Nc1ccc(C(=O)O)cc1)/C(=C\c1ccccc1)NC(=O)c1ccc(Br)cc1`, the “activity, negative = inhibition” value is reported as 17.3% (inactive).
`Cc1c(N=Nc2ccc(N(C)C)cc2)c(=O)n(-c2ccccc2)n1C` was tested, and the “activity, negative = inhibition” value was 7.1% (inactive).
In the case of `CCOc1ccc(NC(=O)c2cc3c(=O)n(Cc4cccs4)ccc3nc2C)cc1`, the “activity, negative = inhibition” value is reported as -26.1% (inactive).
For `ClC/C=C/C[n+]1ccccc1Cl`, the “activity, negative = inhibition” value was -0.0585% (inactive).
With `COc1ccc(NC(=O)CSc2nc3ccccc3n2CC(=O)N2CCCCC2C)cc1` (stereo not given) the “activity, negative = inhibition” value was -7.07% (inactive).
With `COc1ccc(-c2ccnc(SCC(=O)N3CCOCC3)n2)cc1` the “activity, negative = inhibition” value was -10.2% (inactive).
